Assays:
[1] = system: Vero E6 infected with SARS-CoV-2; experiment: morphology score (similarity to uninfected cells); higher = more like uninfected cells; details: 24 h
[2] = system: Vero E6 infected with SARS-CoV-2; experiment: SARS-CoV-2 infection rate relative to infected DMSO; higher = more infection, active = 60 or less; details: 24 h

| Compound | morphology score [1] | SARS-CoV-2 infection rate [2] |
| --- | --- | --- |
| COc1c(Nc2ccc(S(C)(=O)=O)nc2C)ncnc1OC1CCN(C(=O)OC(C)C)CC1 (10 µM) | -0.00778 | 100% (inactive) |
| CNC(=O)c1cccc(NC(=O)N2CCC(Oc3ccccc3Cl)CC2)c1 (10 µM) | -0.102 | 114% (inactive) |
| CC(C)c1nnc(-c2ccc(-c3ccccc3)nc2)n1-c1cccc2nonc12 (10 µM) | -0.103 | 103% (inactive) |
